Bioassay records from PubChem BioAssay.
This is a sample that favours compounds with a hit; in the whole collection about 4% have one here.
TRPM1 prom inh: MITF TRPM1 promoter inhibition in SK-MEL-5 cells. 0.83% of 330,000 active. inhibition, % at 12.5 µM. SK-MEL-5 TRPM1 promoter luciferase, 24 h;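 active = mean inhibition across replicates of 60% or more, whatever share of single replicates reaches that level; inconclusive = some that reach 60%, reason not given; inactive = mean inhibition across replicates below 60%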
Wnt bcat act: activates Wnt/beta-catenin signaling in a reporter cell assay | activator, plate reader | activation, % at 9.35 µM | 1.2% of 300,000 active; in the data active = activation above about 30%, passing the limit was not always enough; inconclusive = no clear call, values can overlap the other calls;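 also: 0% = neutral control wells and 100% = positive control wells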
Statin myotox sup: protects C2C12 myotubes from simvastatin toxicity; ATP luminescence, 48 h; scaled: DMSO 0, geranylgeraniol control 100; rescue of ATP level, % at 7.49 µM; 0.78% of 330,000 active;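 active = mean ATP rescue above about 67%, or every replicate alone reaching that limit, limit read from the data, passing the limit was not always enough; inconclusive = no clear call, values can overlap the other calls; inactive = mean under the limit and some replicate under it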;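 also: myotubes were challenged with 10 µM simvastatin during compound exposure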
EBV LMP1 NFkB: Epstein-Barr LMP1 NF-kappaB reporter inhibition; 0.69% of 350,000 active; AID 504558; LMP1-induced NF-kappaB luciferase reporter cells, luminescence; inhibition, % at 12.5 µM; in the data active = inhibition above about 41%; inconclusive = no clear call, values can overlap the other calls;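 also: 0% = neutral control wells and 100% = reference inhibitor control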
MITF act: increases MITF-driven TRPM1 promoter luciferase signal | activation, % at 12.5 µM | 0.75% of 300,000 active | SK-MEL-5 TRPM1-promoter luciferase, 24 h; % of positive control, neutral wells = 0;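 active = mean activation of at least 80% with every replicate also reaching 80%; inconclusive = mean reaches 80% but some replicate falls short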;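 also: 0% = neutral control wells and 100% = parthenolide positive control wells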
esBAF inh: inhibitors of esBAF chromatin remodeling in mouse ES cells | Bmi1-luciferase knock-in reporter, 24 h; 100% = twice the neutral-well signal | reporter increase, % at 12.5 µM | 2% of 350,000 active | AID 602393; in the data active = activation above about 40%; inconclusive = no clear call, values can overlap the other calls;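 also: 0% = median of the plate's neutral control wells and 100% = double that signal; a rise in the Bmi1 reporter signal indicates esBAF inhibition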
An asterisk follows results filed as active.

How did CCCc1nc2ccccc2c(=O)n1-c1ccc(C(=O)OCC)cc1 do in these assays?
TRPM1 prom inh: -10; Wnt bcat act: -2; EBV LMP1 NFkB: 4; MITF act: 11

How did O=C(c1ccc(F)cc1)n1ccc(-c2cnc(-c3ccccc3)s2)n1 do in these assays?
TRPM1 prom inh: -69; Statin myotox sup: 6; EBV LMP1 NFkB: -2; MITF act: 67; esBAF inh: 27

Results for CCN1C(=O)[C@H]2[C@@H](c3ccc(C(F)(F)F)cc3)N[C@]3(CCCN(Cc4cccn4C)C3=O)[C@H]2C1=O ?
Wnt bcat act: -6; Statin myotox sup: 2; EBV LMP1 NFkB: 3; esBAF inh: 8

Results for CCc1ccc(NC(=O)C2CCN(S(=O)(=O)c3ccc4c(c3)N(C(C)=O)CCO4)CC2)cc1 ?
TRPM1 prom inh: 6; Statin myotox sup: -15; EBV LMP1 NFkB: 14; MITF act: -2; esBAF inh: 2

Results for COc1ccc2[nH]c(O)c(N=NC(=O)c3ccc(NS(=O)(=O)c4cccs4)cc3)c2c1 ?
TRPM1 prom inh: -41; Wnt bcat act: 19; Statin myotox sup: -38; EBV LMP1 NFkB: -15; MITF act: 41; esBAF inh: 44*

What do the screens show for `O=c1c2c3c(sc2nc(N2CCNCC2)n1CCc1ccccc1)CCCCC3`?
TRPM1 prom inh: 69*; Wnt bcat act: -2; EBV LMP1 NFkB: -8

Results for Nc1ccc(C(=O)Nc2nc3ccccc3s2)cc1 ?
TRPM1 prom inh: -6; Wnt bcat act: 35*; Statin myotox sup: -6; EBV LMP1 NFkB: -31; MITF act: 7; esBAF inh: -17

What do the screens show for `CCOc1ccc(NC(=S)NC23CC4CC(CC(C4)C2)C3)cc1`?
TRPM1 prom inh: -11; Wnt bcat act: -1; Statin myotox sup: -23; EBV LMP1 NFkB: -7; MITF act: 11; esBAF inh: 5

What do the screens show for `O=C(O)c1c2c(nc3ccccc13)/C(=C/c1ccc(OC(F)F)cc1)CCC2`?
TRPM1 prom inh: -25; Wnt bcat act: 9; Statin myotox sup: 6; EBV LMP1 NFkB: -10; MITF act: 27; esBAF inh: 59*

What do the screens show for `C=CCOC(=O)C1=C(C)NC(=O)NC1C1CC=CCC1` (stereo not given)?
TRPM1 prom inh: 2; Statin myotox sup: 117*; EBV LMP1 NFkB: 3; MITF act: 1; esBAF inh: -4

What do the screens show for `S=C(c1ccc(-c2cccc(Cl)c2)o1)N1CCOCC1`?
TRPM1 prom inh: -134; Wnt bcat act: -3; Statin myotox sup: 62; EBV LMP1 NFkB: -44; MITF act: 139*; esBAF inh: inconclusive

What do the screens show for `N/C(=N\OC(=O)CCc1ccccc1)c1ccc(Br)cc1`?
TRPM1 prom inh: -21; Wnt bcat act: 5; Statin myotox sup: 3; EBV LMP1 NFkB: -12; MITF act: 26; esBAF inh: 37

Results for O=C1C=CC(=O)c2c(O)c(N3CCN(CCO)CC3)c(Cl)c(O)c21 ?
TRPM1 prom inh: 99*; Wnt bcat act: -6; Statin myotox sup: -183; EBV LMP1 NFkB: 72*; MITF act: -99; esBAF inh: -80

Results for O=C(/C=C\c1ccccc1OC(=O)c1ccccc1F)c1cc2ccccc2o1 ?
TRPM1 prom inh: -22; Wnt bcat act: -1; Statin myotox sup: 7; EBV LMP1 NFkB: 8; MITF act: 23; esBAF inh: 49*

How did Nc1ccc(-c2cnc[nH]2)cc1[N+](=O)[O-] do in these assays?
TRPM1 prom inh: -109; Wnt bcat act: 0; EBV LMP1 NFkB: 0; MITF act: 10

How did O=C(Cc1nnc(NC(=O)Nc2ccccc2)s1)Nc1ccccc1 do in these assays?
Wnt bcat act: 0

What do the screens show for `COc1ccc(/C=N/Nc2nccnc2Cl)cc1`?
TRPM1 prom inh: 0; Statin myotox sup: -117; EBV LMP1 NFkB: 32; MITF act: 1; esBAF inh: -50

What do the screens show for `O=C(c1ccccn1)N1CC[C@@H]2[C@H]1c1cc(-c3ccc(F)cc3)ccc1N[C@@H]2CO`?
Statin myotox sup: -28; esBAF inh: 47*

What do the screens show for `COc1ccc(-c2nc3c4ccccc4ccn3c2Cc2ccccc2)cc1OC`?
Wnt bcat act: 6; Statin myotox sup: -2; esBAF inh: 45*

What do the screens show for `COc1ccccc1CC(=O)Nc1ccc(OC)c(OC)c1`?
TRPM1 prom inh: 4; Statin myotox sup: 8; EBV LMP1 NFkB: -6; MITF act: -4; esBAF inh: 1

How did CN1C/C(=C/c2cccnc2)C(=O)/C(=C/c2cccnc2)C1 do in these assays?
TRPM1 prom inh: 100*; EBV LMP1 NFkB: 1; MITF act: -100

What do the screens show for `COc1cc(COCC(O)CN2C(C)CCCC2C)cc(OC)c1OC` (stereo not given)?
TRPM1 prom inh: -3; Wnt bcat act: 2; Statin myotox sup: 4; EBV LMP1 NFkB: 88*; MITF act: 5; esBAF inh: 0

How did C[C@@H]1CN([C@H](C)CO)C(=O)c2cc(Br)cnc2O[C@@H]1CN(C)C(=O)Nc1ccccc1 do in these assays?
Wnt bcat act: 1; Statin myotox sup: 6; EBV LMP1 NFkB: -8; esBAF inh: -1

Results for O=C(/C=C/c1cccs1)Nc1sc2c(c1C(=O)O)CCCC2 ?
TRPM1 prom inh: 6; Wnt bcat act: 14; Statin myotox sup: -17; EBV LMP1 NFkB: 3; MITF act: -6; esBAF inh: 62*

How did Cc1ccnc2nc(C(=O)Nc3nc4ccccc4s3)nn12 do in these assays?
TRPM1 prom inh: -18; Wnt bcat act: 38*; Statin myotox sup: -3; EBV LMP1 NFkB: 10; MITF act: 15; esBAF inh: -16

How did Cc1c(C(C)C)c(=O)n(-c2ccc(S(=O)(=O)NC(C)C)cc2)n1C do in these assays?
TRPM1 prom inh: 13; Wnt bcat act: -3; Statin myotox sup: -2; EBV LMP1 NFkB: 7; MITF act: -13; esBAF inh: 14

What do the screens show for `CNC(=O)c1nnsc1S(=O)(=O)c1ccc(Cl)cc1`?
TRPM1 prom inh: 85*; Wnt bcat act: -6; Statin myotox sup: -31; EBV LMP1 NFkB: 68*; MITF act: -84; esBAF inh: 10

How did COc1ccccc1NC(=O)COC(=O)c1c(C)nn(-c2ccccc2)c1C do in these assays?
TRPM1 prom inh: -93; Wnt bcat act: -2; Statin myotox sup: 8; EBV LMP1 NFkB: -17; MITF act: 100*; esBAF inh: 59*

How did C[C@H](CO)N1C[C@H](C)[C@@H](CN(C)Cc2ccc(-c3ccccc3)cc2)Oc2ccc(NC(=O)Cc3ccccc3)cc2CC1=O do in these assays?
Statin myotox sup: 76*; esBAF inh: -4
